Bioassay records (PubChem BioAssay)
This is a sample that favours compounds with a hit; in the whole collection about 9.3% have one here.
ELG1 genotoxic = genotoxicity induction in ELG1-luciferase HEK293T cells; actives 1.3% (n = 330,000); Potency, µM (highest dose often 46 µM), inactives show at the highest dose activity change, positive = activation, actives largely listed as activators; HEK293T ELG1-luciferase reporter, luminescence, 16 h; AID 504466; note: % of control where 0% means no effect; nearly all actives have a fitted effect of over 60% in size
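Reporter readout depends on ELG1 protein level, which increases with genetic stress. After 16 hr compound exposure at 37 °C, luciferase activity was quantified using ONE-Glo.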
FLuc counter = inhibits or activates purified firefly luciferase, miR-21 counter-screen | P08659 | purified FLuc, Km substrates, luminescence inhibition | Potency, µM (doses to about 57.5 µM), without a hit: at the top dose activity change, negative = inhibition, hits mostly inhibitors | actives 6.9% (n = 360,000) | AID 588342;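 note: plate controls were vehicle for no effect and reference inhibitor for full effect; nearly all actives have a fitted effect of over 55% in size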
Target sequence (P08659 whole entry, looked up): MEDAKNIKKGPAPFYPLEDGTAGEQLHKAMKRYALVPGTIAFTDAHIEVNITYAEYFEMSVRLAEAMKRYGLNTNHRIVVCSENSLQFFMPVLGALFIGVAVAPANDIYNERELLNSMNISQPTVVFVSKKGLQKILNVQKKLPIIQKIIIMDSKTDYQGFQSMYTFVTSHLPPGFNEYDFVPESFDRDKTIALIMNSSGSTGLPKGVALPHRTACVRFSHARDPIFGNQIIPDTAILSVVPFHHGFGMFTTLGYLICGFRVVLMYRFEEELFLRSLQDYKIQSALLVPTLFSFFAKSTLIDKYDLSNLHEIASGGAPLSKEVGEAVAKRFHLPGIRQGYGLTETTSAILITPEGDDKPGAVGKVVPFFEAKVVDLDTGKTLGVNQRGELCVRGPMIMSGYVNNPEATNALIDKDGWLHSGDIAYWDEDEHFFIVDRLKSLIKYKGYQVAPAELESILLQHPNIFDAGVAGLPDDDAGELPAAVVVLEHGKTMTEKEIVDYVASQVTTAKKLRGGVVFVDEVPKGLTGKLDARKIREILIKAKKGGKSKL
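Purified P. pyralis luciferase, 10 nM final, with Km-level 10 uM D-luciferin and 10 uM ATP in 50 mM Tris acetate pH 7.5, 10 mM Mg acetate, 0.01% Tween-20, 0.05% BSA; 6-point qHTS titration about 60 µM downward; luminescence read.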
Rab9 prom act = Rab9 promoter activation. Potency, µM (titrated, usually from 9.22 µM), for the others: at the highest dose activation, negative = inhibition, hits mostly activators. Huh7 Rab9 promoter-luciferase reporter, luminescence, 24 h. AID 485297. actives 2.8% (n = 320,000); note: % of control where 0% means no effect; nearly all actives have a fitted effect of over 60% in size
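Cells were plated at 1500 per well in reduced-serum medium with 10% FBS and left 2 h. Compound in DMSO was then added for 24 h at 37 °C. Reporter signal was read by luminescence after 10 min with luciferase detection reagent.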
ELG1 repair inh = ELG1-dependent DNA repair inhibition; AID 504467; actives 2.3% (n = 330,000); Potency, µM (titrated, usually from 46.1 µM), for the others: at the top dose activity change, negative = inhibition, hits mostly inhibitors; HEK293T ELG1-luciferase reporter, luminescence, 16 h; DNA damage induced by 5-fluorouridine; note: % is set by controls: 0 for no effect and ±100 for the full control effect; nearly all actives have a fitted effect of over 55% in size
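Luminescence from the luciferase reporter, measured 30 min after ONE-Glo reagent at room temperature, was the read-out. Beforehand, 2,000 cells per well were exposed for 16 hr at 37 °C to 5-fluorouridine together with compound or vehicle.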
NPC1 prom act = activators of NPC1 promoter. actives 2.4% (n = 320,000). Huh7 NPC1 promoter luciferase reporter, 24 h. Potency, µM (titrated, usually from 9.22 µM), inactives show at the top dose activation, most hits filed as activators. AID 485313; note: % of control where 0% means no effect; nearly all actives have a fitted effect of over 60% in size
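Luminescence read-out of NPC1 promoter-driven luciferase in stably transfected Huh7 cells; compounds delivered in DMSO and left 24 h at 37C, 5% CO2, qHTS titration format.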
SMN2 splice enh = enhancers of SMN2 splice variant expression | HEK293 SMN2-luciferase splicing reporter, luminescence, 30-36 h | Potency, µM (titrated, usually from 46.1 µM), for inactives: top-dose activity change, positive = activation, usual class: activators | actives 2.8% (n = 210,000) | AID 1458; note: % of control where 0% means no effect; nearly all actives have a fitted effect of over 55% in size
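HEK293 cells carry an SMN2 minigene-luciferase reporter in which exon 7 inclusion puts luciferase in frame. Cells were seeded at 2000 cells/well, attached for 10-12 hours, then exposed to compounds for 30-36 hours at 37C before ONE-Glo luminescence.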
Numbers without * were called inactive; u = inconclusive; x = no result shown. Calls come from the whole dose curve; as a rule, active = well fitted curve in the direction sought with a large enough effect; inconclusive = small, poorly fitted or top-dose-only effect, or another doubt; inactive = no such curve, though single readings can be large; an effect the other way counts as inactive or inconclusive. Potency is the fitted concentration of half-maximal effect.

SMILES	ELG1 genotoxic	FLuc counter	Rab9 prom act	ELG1 repair inh	NPC1 prom act	SMN2 splice enh
COc1ccc(C(=O)Nc2ccc(N3CCN(C)CC3)cc2)cc1OC	u	16.9µM*	u	u	u	x
CCOc1cc(S(=O)(=O)n2c(C)nc3ccccc32)ccc1F	-13.8%	-1.0%	-8.9%	-2.2%	1.1%	-29.8%
CC(=O)c1ccc(-c2ccc(C(=O)NC3CC(C)(C)NC(C)(C)C3)o2)cc1	u	0.5%	-4.3%	u	2.7%	x
O=C1C2C3C=CC(C4CC34)C2C(=O)N1/N=C/c1ccc(-c2ccc(F)cc2[N+](=O)[O-])o1 (centres undefined)	-2.3%	13.5µM*	-1.6%	u	5.6%	0.2%
CN(C)c1ccc(/C=C(\NC(=O)c2ccccc2)C(=O)NCc2cccnc2)cc1	-1.5%	10.7µM*	-2.6%	4.4%	0.5%	x
Cc1ccc(/C=C/C(=O)Nc2ccc(Oc3ccccc3)cc2)o1	8.9%	6.01µM*	1.3%	u	-4.7%	-46.6%
Cc1ccc(C(=O)Nc2nnc(-c3ccco3)o2)cc1	u	13.5µM*	3.98µM*	u	3.55µM*	12.6µM*
Cc1ccc(CNC(=O)C(=O)Nc2c3c(nn2-c2ccc(F)cc2)CSC3)cc1	x	-2.8%	x	x	x	x
Cc1cc(/C=C(\C#N)C(=O)Nc2ccccc2)c(C)n1-c1ccc2c(c1)OCO2	-4.5%	10.7µM*	1.3%	u	6.0%	-13.7%
COc1ccc(C(=O)Nc2ccccc2C(=O)O)cc1NC(=O)C(c1ccccc1)c1ccccc1	3.7%	13.5µM*	22.0%	u	19.7%	x
COc1ccc(C(=O)Nc2ccc(SC(F)F)cc2)cc1	u	3.01µM*	0.794µM*	u	2.24µM*	u
NC(=O)c1ccsc1NC(=O)COc1ccccc1	8.91µM*	12µM*	3.16µM*	u	u	12.6µM*
CCOC(=O)c1cnc(-n2cc(C)cn2)nc1Nc1ccccc1OC	0.1%	0.9%	-4.6%	5.17µM*	-1.5%	u
Cc1ccccc1NC(=O)c1ccccc1NC(=O)c1ccccc1Cl	x	u	x	x	x	-12.1%
Cc1ccc2nc(-c3ccc(NC(=O)c4ccccc4S(C)(=O)=O)cc3)sc2c1	x	21.3µM*	x	x	x	x
N#Cc1ccc(C(=O)NC2CCCCCCC2)cc1	u	21.3µM*	1.41µM*	u	1.78µM*	x
CC(C)Oc1cccc(C(=O)N/N=C/c2ccoc2)c1	u	10.7µM*	23.9%	u	15.8%	x
C=CCOC(=O)C1=C(C)NC(SCC(=O)N(CC)CC)=C(C#N)C1c1ccco1 (centres undefined)	-11.1%	2.4%	-2.7%	8.2µM*	0.6%	-27.8%
O=C(CSc1nc2[nH]ncc2c(=O)n1-c1ccccc1)N1CCCCCC1	2.4%	-0.7%	-4.7%	10.2%	-2.1%	x
O=C(NCC(=O)N1CCCCC1)c1sc2ccccc2c1Cl	u	8.49µM*	2.24µM*	u	1.78µM*	x
CCCNC(=O)CCNS(=O)(=O)c1ccc2c(c1)c(=O)n(C)c(=O)n2C	x	-1.0%	x	x	x	2.1%
Cn1c(=O)c(C=Nc2ccccc2)c(O)c2ccccc21	-0.1%	4.26µM*	0.3%	0.0%	-3.8%	x
COc1ccc(NC(=O)CSc2nc3ccc(Nc4nc(N5CCOCC5)nc(N5CCOCC5)n4)cc3s2)cc1	-1.4%	2.2%	-6.0%	2.31µM*	-5.6%	x
CC1(C)CC(=O)C(N=Nc2ccc(F)cc2)=C(O)C1	u	15.1µM*	21.4%	u	-1.0%	x
CCn1c(C)nc2cc(C(=O)N/N=C/c3ccc(OC)cc3)ccc21	2.7%	u	-4.1%	-8.6%	-1.0%	-5.5%
SMILES	ELG1 genotoxic	FLuc counter	Rab9 prom act	ELG1 repair inh	NPC1 prom act	SMN2 splice enh
CC(=O)NCCN=Cc1sc2ccccc2c1O	2.5%	u	-0.7%	u	2.6%	-3.4%
CN1CCN(C(=O)CSc2nnc(COc3ccccc3)o2)CC1	-1.4%	5.8%	-1.4%	20.8%	-1.0%	x
O=C(CN1CCN(CC(=O)Nc2ccccc2F)CC1)Nc1ccc2c(c1)OCCO2	-4.2%	3.1%	0.5%	-11.1%	-1.6%	-14.1%
O=C(Cn1cc(SCc2ccccc2F)c2ccccc21)N1CCCC1	x	16.9µM*	x	x	x	x
Cc1ccc(NCCC(=O)c2cccc([N+](=O)[O-])c2)c(C)c1	11.1%	23.9µM*	0.3%	u	0.9%	10.6%
Cc1[nH]n(-c2cccc(Cl)c2)c(=O)c1C=NCC(C)C	20.6µM*	23.9µM*	2.82µM*	u	3.16µM*	12.6µM*
Cc1nnsc1C(=O)N/N=C/c1ccc(OC(F)(F)F)cc1	3.6%	-1.1%	1.3%	u	-1.7%	-5.1%
CCOC(=O)c1c(NC(=O)COc2cc(C)ccc2C(C)C)sc2c1CCCC2	x	-6.2%	x	x	x	0.8%
O=C1OC(c2ccc(Br)cc2)=N/C1=C\N1CCCCC1	14.6µM*	u	2.51µM*	u	2.24µM*	12.6µM*
Cc1ccc(NC(=O)c2nc(S(=O)(=O)Cc3ccccc3C)ncc2Cl)cc1C	-17.4%	10.7µM*	-15.6%	u	-24.3%	x
O=c1cc(-c2cccc(F)c2)[nH]c2ccccc12	u	-25.5%	-21.0%	-1.4%	-11.5%	-27.3%
O=C(Nc1ccc(F)cc1)c1ccccc1F	x	21.3µM*	x	x	x	7.2%
COC(=O)CCC(=O)c1oc2ccc(Cl)cc2c1NC(=O)CCCN1C(=O)c2ccccc2C1=O	-4.3%	-2.4%	-0.4%	4.61µM*	1.0%	19.5%
O=C(Nc1ccc2ccccc2c1)c1ccccc1F	2.59µM*	1.35µM*	0.631µM*	u	0.501µM*	x
COc1ccc(/C=C2\SC(=S)N(C(C(=O)O)c3ccccc3)C2=O)c(OC)c1 (centres undefined)	1.2%	23.9µM*	-13.5%	u	-3.7%	x
COc1ccc(CNCCc2ccc(Cl)cc2)cc1OCc1ccccc1	-12.4%	2.5%	-14.3%	14.6µM*	-4.7%	-54.1%
O=C1OC[C@@H]2CCCN2C(=O)[C@@H](CC(=O)N(CCO)Cc2ccccc2)C/C=C\C[C@H]1Cc1ccc(F)cc1	-2.8%	x	x	u	x	x
O=c1ccc(S(=O)(=O)N2CCCC2)cn1Cc1ccc(Cl)cc1Cl	-7.0%	-13.9%	-6.1%	-18.4%	-8.4%	x
CCOC(=O)C1=C(O)c2ccccc2C(=O)/C1=C\c1ccc(C)cc1	6.8%	6.75µM*	13.7%	u	0.5%	-34.0%
COc1ccc(CCNC(=O)CCCc2nnc3n(C)c(=O)c4sccc4n23)cc1OC	2.3%	-1.8%	0.6%	-1.9%	2.8%	x
